# Only some compounds are listed: those with a hit (about 14% of all), similar ones and a draw of the others.
# USP28 block – inhibitors of human USP28 deubiquitinase; inhibition, % at 25 µM; purified USP28, Ub-rhodamine cleavage fluorescence, 30 min; Q96RU2; actives 3% (n = 47,000); AID 1645857
# USP8 block – human USP8 deubiquitinase inhibition; P40818; purified USP8, Ub-rhodamine cleavage fluorescence, 30 min; inhibition, % at 20 µM; actives 4.2% (n = 47,000)
# USP10 inh – human USP10 deubiquitinase inhibition. Q14694. purified USP10, Ub-rhodamine fluorescence, 60 min. inhibition, % at 20 µM. actives 1.1% (n = 47,000)
# USP17 inh – inhibitors of human USP17 deubiquitinase | purified USP17, Ub-rhodamine cleavage fluorescence, 3 h | actives 6.5% (n = 47,000) | A8MUK1 | inhibition, % at 50 µM
# USP30 block – inhibitors of human USP30 deubiquitinase | AID 1645860 | actives 5.3% (n = 47,000) | inhibition, % at 25 µM | purified USP30, Ub-rhodamine cleavage fluorescence
# Hits are given with their value; – = inactive; · = no result shown. No stated cut-off is given here; in the data, active means inhibition above about 30%; inactive means the rest.
SMILES,USP28 block,USP8 block,USP10 inh,USP17 inh,USP30 block
COCCn1ccc2ccn(Cc3nc(-c4cccnc4)no3)c(=O)c21,–,56,–,–,–
COc1cc(NC(=O)NC2CCN(c3ccccc3)C2=O)cc(OC)c1 (configuration not stated),–,–,–,–,–
CCOc1ccc2nc(-n3nc(C)c4c3NC(=O)CC4c3cc(C)sc3C)sc2c1 (configuration not stated),–,–,–,–,36
COc1ccc(S(=O)(=O)c2cnc3ccc(Cl)cc3c2NCc2ccccc2)cc1,–,–,–,–,30
CCCOc1ccc(C2CN3C(=O)CN(Cc4ccco4)C(=O)[C@]3(C)c3[nH]c4ccccc4c32)cc1OCC (some centres not stated),–,–,–,–,–
Cc1ccc(C)c(NC(=O)C(Sc2nnc(C)n2Cc2ccccc2)c2ccccc2)c1 (configuration not stated),–,–,–,·,30
CC(Sc1nnc(-c2ccncc2)o1)C(=O)Nc1ccccc1 (configuration not stated),–,–,–,–,–
CCN1CCN(CCCNC(=O)c2ccc3c(=O)n(CCc4ccccc4)c(=O)[nH]c3c2)CC1,–,–,–,–,32.1
COc1ccc(NC(=O)COc2ccc3ccc(=O)oc3c2)cc1,–,–,–,56.9,–
Cc1nc(SCC(=O)NC(C)c2ccccc2)c2oc3ccccc3c2n1 (configuration not stated),–,–,39.7,37.9,–
Cn1c(=O)c2ccc(C3CCCCN3C(=O)CCOc3ccccc3)nc2n(C)c1=O (configuration not stated),–,–,–,–,–
CCC(=O)c1cn(CC(=O)Nc2cccc(C)c2)c2ccccc12,–,–,–,–,–
CN1C(=O)Cc2cc(S(=O)(=O)N3CCC(c4ccncc4)CC3)ccc21,–,–,–,39,–
O=C(Cn1cncc(-c2nc(-c3ccccc3)cs2)c1=O)NC1CCCC1,36,–,–,67,49
CC(C)OC(=O)c1cc2c(ccn2C)n1CC(=O)N(Cc1ccc(Cl)cc1)c1ccccc1,–,66.6,–,–,–
COc1ccc(S(=O)(=O)N2CCC3(CC2)OC(=O)Nc2ccccc23)cc1,–,39,–,64,–
COCCNC(=O)c1ccn(-c2ccc3ccc(-c4ccncc4)cn23)n1,–,–,–,–,–
CCc1nc(N2CCCC2=O)sc1C(=O)Nc1cccc(C)c1,48.8,–,–,·,–
Cn1c(=O)c2c(C(=O)Nc3ccc(Cl)cc3)cc(=O)n(C)c2n(C)c1=O,–,–,–,–,–
Cc1ccc(C)c(NC(=O)Cn2cc(C(=O)C3CC3)c3ccccc32)c1,57,93,46,62,76
CN1CCN(CCNC(=O)c2cc3cn(C4CCCC4)cc3s2)CC1,–,–,–,–,–
CCOC(=O)N1CCN(C(=O)c2[nH]nc3c2CCc2ccccc2-3)CC1,–,–,–,–,–
O=C(CCC(=O)N(c1ccccc1)c1ccccc1)Nc1cccc(C(F)(F)F)c1,–,–,–,–,34
COc1cccc2c1Oc1c(c(=O)n(C)c(=O)n1C)C2c1c(O)n(C)c(=O)n(C)c1=O (configuration not stated),–,–,–,–,–
Cc1cc(Cl)ccc1OCCCC(=O)Nc1nc2ccccc2s1,–,–,–,–,–
SMILES,USP28 block,USP8 block,USP10 inh,USP17 inh,USP30 block
Cc1ccc(-n2c(=O)[nH]c3c(C(N)=O)nc(C4CCCCC4)nc32)cc1,–,–,–,–,–
O=C(NC1CCCCCC1)c1ccc(N2CCOc3ccccc32)s1,–,–,–,–,–
COc1ccc(C2=NS(=O)(=O)N(C)C(C(=O)Nc3cccc(C(C)=O)c3)=C2)cc1OC,–,–,–,–,–
COc1ccc2[nH]c3c(c2c1)CCN1C(=O)N(c2ccccc2C(=O)NCc2ccc4c(c2)OCO4)C(=O)[C@]31C,–,–,–,–,–
COc1ccccc1C(=O)N1CCN(C(=O)c2cc(-c3ccc(F)cc3)n[nH]2)CC1,–,–,–,–,–
Cc1ccc(S(=O)(=O)N2C(=O)CCC2C(=O)N2CCN(C3CCCCC3)CC2)cc1 (configuration not stated),–,–,–,–,–
CCCc1cc(=O)n2[nH]c(-c3ccc(C)cc3)cc2n1,–,–,–,43,–
O=C(Nc1ccccc1Cl)c1ccc(N2CCOCC2)nn1,·,–,–,–,·
CC(=O)N1[C@@H]2CN(C(=O)c3cc(C)nc4onc(C)c34)[C@@H]3CCCC[C@H]1[C@]3(C)C2,–,–,–,–,–
CCN1CCN(c2ccc(C(=O)OC)cc2NC(=O)/C=C/c2cc(Br)ccc2OC)CC1,–,–,–,–,–
Cc1c(C2CCCN(C(=O)c3ccn(C)n3)C2)n2c(nc1=O)CCC2 (configuration not stated),–,36,–,–,37
COc1ccc(CNC(=O)C2CCCN(S(=O)(=O)Cc3ccc(Cl)cc3)C2)cc1 (configuration not stated),–,–,–,–,47
CN(C)CCCNC(=O)c1cc2cn(C3CCCC3)cc2s1,–,63,–,–,–
O=C1CN(C(=O)c2ccc(S(=O)(=O)N3CCOCC3)cc2)C(c2ccccc2)c2cc(F)ccc2N1 (configuration not stated),–,–,–,–,–
Cc1ccc(NC(=O)c2cc(-c3ccncc3)n[nH]2)c(C)c1,–,–,–,–,–
Cc1cccc(-n2ncc3c(N(CCO)CCO)ncnc32)c1,–,–,–,–,34
CCCCCC(=O)N1c2ccccc2NC2=C(C(=O)CC(c3ccc(C(C)(C)C)cc3)C2)C1c1ccncc1 (configuration not stated),–,–,–,74,–
O=C(COC(=O)c1cc(=O)[nH]c2ccccc12)c1ccc(Cl)cc1,–,–,–,–,–
Cc1c(NC(=O)/C=C/c2cccc(Cl)c2Cl)cccc1-n1cnnn1,–,80,–,–,43
Cc1cccc(CSCCNC(=O)CN2C(=O)c3cccc4cccc2c34)c1,–,–,–,41,–
Cc1cc(NCC2CCCO2)n2nc(-c3cccc(Cl)c3)c(C)c2n1 (configuration not stated),–,–,–,–,–
CC(C)C(NS(=O)(=O)c1ccc2c(c1)OCCO2)C(=O)Nc1cccc(F)c1 (configuration not stated),–,–,–,44,39
COc1cc(C2C3=C(CC(c4ccco4)CC3=O)Nc3ccccc3N2C(=O)c2ccccc2)cc(OC)c1OC (configuration not stated),–,34,–,–,–
Cc1nc(-c2cccnc2)nc2c1CC(=O)N2C1CCCC1,–,37,–,–,–
COc1ccc(N(C)C(=O)Cc2noc3ccc(C)cc23)c(OC)c1,–,–,–,–,–
CCn1ccc2c(cc(C(=O)Nc3cccc(C)c3C)n2C)c1=O,31,–,–,–,–
Cc1ccccc1CNC(=O)C1CCCN(S(=O)(=O)N2CCCCCC2)C1 (configuration not stated),–,–,–,–,39
Cc1c(Cl)cccc1NC(=O)NCCN1CCc2ccccc2C1,–,–,–,–,–
O=C(NCCCN1CCCC1=O)c1cc2cn(C3CC3)cc2s1,–,66,–,–,–
CCc1cc(=O)n(CC(=O)Nc2cc(C)ccc2OC)c(N2CCOCC2)n1,–,–,–,36,59

# Compound activity as filed in PubChem.
